Measured values as given in PubChem BioAssay (NCATS).
Several values for one entry are separate records, joined by “and”; a condition that tells them apart may be missing. Identical values can stand only once. Results filed as inconclusive are left out. Activity calls are given as the source filed them. The call rests on the fitted dose curve; in most records, active means well fitted curve in the direction sought with a large enough effect; inconclusive means small, poorly fitted or top-dose-only effect, or another doubt; inactive means no such curve, though single readings can be large; an effect the other way counts as inactive or inconclusive.

What was measured:
[1] = qHTS of pediatric cancer cell lines to identify multiple opportunities for drug repurposing: Primary screen for SJ-GBM2 cells (AID 1347091); further: potency means the concentration at half of the fitted maximal effect
In short: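 Cell viability, CellTiter-Glo luminescence; 500-1,000 cells/well, 8- or 11-point titration, 48 h compound exposure at 37 degrees C, 5% CO2. Controls: DMSO neutral, bortezomib 2.3 µM final as positive.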

[2] = qHTS of pediatric cancer cell lines to identify multiple opportunities for drug repurposing: Primary screen for A673 cells (AID 1347092); further: nearly all actives have a fitted effect of over 45% in size; further: potency means the concentration at half of the fitted maximal effect
In short: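 Cell viability of A673 measured by CellTiter-Glo ATP luminescence after 48 hours compound exposure. Dilution series spanned 0.78 nM to 46 µM (MIPE, 11-point) or 0.59 nM to 46 µM (NPC, 8-point); bortezomib 2.3 uM positive control.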

[3] = qHTS of pediatric cancer cell lines to identify multiple opportunities for drug repurposing: Primary screen for SK-N-MC cells (AID 1347093); further: potency means the concentration at half of the fitted maximal effect
In short: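 Metabolically active cells were quantified by ATP-dependent luminescence (CellTiter-Glo, 15 min at room temperature) following 48 h treatment. Cells had been plated at 500-1,000 per well and settled for 5 h beforehand.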

[4] = qHTS of pediatric cancer cell lines to identify multiple opportunities for drug repurposing: Primary screen for BT-37 cells (AID 1347094); further: potency means the concentration at half of the fitted maximal effect
In short: (§1)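 ATP-based luminescence (CellTiter-Glo) quantifies viability after a 48-hour exposure. Compounds are dosed across 8 or 11 final concentrations; DMSO and 2.3 µM bortezomib serve as controls.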

[5] = qHTS of pediatric cancer cell lines to identify multiple opportunities for drug repurposing: Primary screen for NB-EBc1 cells (AID 1347095); further: potency means the concentration at half of the fitted maximal effect
In short: as §1

[6] = qHTS of pediatric cancer cell lines to identify multiple opportunities for drug repurposing: Primary screen for U-2 OS cells (AID 1347096); further: nearly all actives have a fitted effect of over 50% in size; further: potency means the concentration at half of the fitted maximal effect
In short: (§2)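 Cells (500-1,000/well) rested 5 h, then received compounds for 48 h; metabolically active cells were measured by CellTiter-Glo luminescence. Final concentrations spanned up to 46 µM (MIPE, 11-point) or 0.59 nM-46 µM (NPC, 8-point) in primary screens, 11-point in follow-ups.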

[7] = qHTS of pediatric cancer cell lines to identify multiple opportunities for drug repurposing: Primary screen for Saos-2 cells (AID 1347097); further: nearly all actives have a fitted effect of over 40% in size; further: potency means the concentration at half of the fitted maximal effect
In short: as §1

[8] = qHTS of pediatric cancer cell lines to identify multiple opportunities for drug repurposing: Primary screen for SK-N-SH cells (AID 1347098); further: nearly all actives have a fitted effect of over 65% in size; further: potency means the concentration at half of the fitted maximal effect
In short: as §2

[9] = qHTS of pediatric cancer cell lines to identify multiple opportunities for drug repurposing: Primary screen for NB1643 cells (AID 1347099); further: nearly all actives have a fitted effect of over 50% in size; further: potency means the concentration at half of the fitted maximal effect
In short: as §1

[10] = qHTS of pediatric cancer cell lines to identify multiple opportunities for drug repurposing: Primary screen for LAN-5 cells (AID 1347100); further: potency means the concentration at half of the fitted maximal effect
In short: as §2

[11] = qHTS of pediatric cancer cell lines to identify multiple opportunities for drug repurposing: Primary screen for OHS-50 cells (AID 1347103); further: nearly all actives have a fitted effect of over 40% in size; further: potency means the concentration at half of the fitted maximal effect
In short: as §2

[12] = qHTS of pediatric cancer cell lines to identify multiple opportunities for drug repurposing: Primary screen for RD cells (AID 1347104); further: nearly all actives have a fitted effect of over 55% in size; further: potency means the concentration at half of the fitted maximal effect
In short: as §1

[13] = qHTS of pediatric cancer cell lines to identify multiple opportunities for drug repurposing: Primary screen for MG 63 (6-TG R) cells (AID 1347105); further: nearly all actives have a fitted effect of over 50% in size; further: potency means the concentration at half of the fitted maximal effect
In short: as §1

[14] = qHTS of pediatric cancer cell lines to identify multiple opportunities for drug repurposing: Primary screen for control Hh wild type fibroblast cells (AID 1347106);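 further: series mostly up to about 46 µM; a drop in luminescence marks cytotoxicity and a rise apparent proliferation; nearly all actives have a fitted effect of over 55% in size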
In short: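 Cells (500-1,000/well) in growth media were settled 5 h at 37 degrees C, then given compounds for 48 h. Viability was read as CellTiter-Glo luminescence. Primary runs used MIPE at 11 points (0.78 nM-46 µM) and NPC at 8 points (0.59 nM-46 µM); follow-ups used 11 points.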

[15] = qHTS of pediatric cancer cell lines to identify multiple opportunities for drug repurposing: Primary screen for BT-12 cells (AID 1347101); further: nearly all actives have a fitted effect of over 25% in size; further: potency means the concentration at half of the fitted maximal effect
In short: as §2

[16] = qHTS of pediatric cancer cell lines to identify multiple opportunities for drug repurposing: Primary screen for Rh18 cells (AID 1347102); further: nearly all actives have a fitted effect of over 65% in size; further: potency means the concentration at half of the fitted maximal effect
In short: as §2

[17] = qHTS of pediatric cancer cell lines to identify multiple opportunities for drug repurposing: Primary screen for Rh30 cells (AID 1347107); further: series mostly up to about 46 µM; nearly all actives have a fitted effect of over 75% in size
In short: as §2

[18] = qHTS of pediatric cancer cell lines to identify multiple opportunities for drug repurposing: Primary screen for Rh41 cells (AID 1347108); further: nearly all actives have a fitted effect of over 70% in size; further: potency means the concentration at half of the fitted maximal effect
In short: as §1

[19] = qHTS of pediatric cancer cell lines to identify multiple opportunities for drug repurposing: Confirmatory screen for A673 cells (AID 1347110);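 further: cells exposed to compound for 48 h before the viability read; nearly all actives have a fitted effect of over 65% in size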
In short: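 Viability was read as ATP luminescence (CellTiter-Glo) after 48 h of compound exposure at 37 C in A673 cells seeded at 500-1,000/well. Titrations reached 46 uM final, with 11 points in the confirmatory screen. Concentration-response curves were fitted directly.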

Measured: Potency

CS(=O)(=O)c1cccc(CNc2nc(Nc3ccc4c(c3)CCC(=O)N4)ncc2C(F)(F)F)c1
active: [1] 10.5 µM | [2] 14.8 µM | [3] 7.43 µM | [4] 27.3 µM | [5] 14.8 µM | [6] 18.7 µM | [7] 16.6 µM | [8] 24.1 µM | [9] 16.6 µM | [10] 3.32 µM | [11] 6.11 µM | [12] 16.6 µM | [13] 11.8 µM
inactive: [14]

CC1(C)SCCN(S(=O)(=O)c2ccc(OCC#CCO)cc2)[C@@H]1C(=O)NO
not listed: [8] | [19]
inactive: all other assays above

NS(=O)(=O)c1cc2c(cc1Cl)NC=NS2(=O)=O
not listed: [19]
inactive: all other assays above

Cc1[nH]c(=O)c(C#N)cc1-c1ccc2nccn2c1
not listed: [19]
inactive: all other assays above

C[C@]12CCC(=O)C=C1CC[C@@H]1[C@@H]2[C@@H](O)C[C@@]2(C)[C@H]1CC[C@]2(O)C(=O)CO
not listed: [19]
inactive: all other assays above

c1ccc([C@H]2CN3CCSC3=N2)cc1
not listed: [19]
inactive: all other assays above

COc1cc2nccc(Oc3ccc(NC(=O)NC4CC4)c(Cl)c3)c2cc1C(N)=O
active: [1] 0.526 µM | [2] 0.469 µM | [3] 0.935 µM | [4] 1.37 µM | [5] 0.0935 µM | [8] 1.52 µM | [9] 2.96 µM | [10] 0.372 µM | [15] 6.85 µM | [16] 5.26 µM | [12] 14.8 µM | [18] 5.9 µM
inactive: [6] | [17]

CCCc1nc2c(C)cc(-c3nc4ccccc4n3C)cc2n1Cc1ccc(-c2ccccc2C(=O)O)cc1
active: [3] 16.6 µM
not listed: [19]
inactive: all other assays above

CC(C=CC1=C(C)CCCC1(C)C)=CC=CC(C)=CC(=O)O
active: [2] 14.8 µM and 296 nM | [3] 8.33 µM and 1.48 µM | [11] 0.344 µM | [13] 9.35 µM
not listed: [7] | [9] | [12] | [14] | [18]
inactive: all other assays above

Cc1ccccc1C(OCCN(C)C)c1ccccc1 (configuration not stated)
not listed: [8] | [11] | [19]
inactive: all other assays above

OC(CCN1CCCCC1)(c1ccccc1)C1CC2C=CC1C2 (configuration not stated)
not listed: [19]
inactive: all other assays above

Cc1cc2c(C(C)C)c(O)c(O)c(C=O)c2c(O)c1-c1c(C)cc2c(C(C)C)c(O)c(O)c(C=O)c2c1O
active: [1] 4.22 µM and 3.72 µM | [2] 23.5 µM | [3] 5.96 µM and 9.35 µM | [4] 15.5 µM and 24.3 µM | [5] 3.76 µM and 2.96 µM | [7] 8.41 µM and 16.6 µM | [9] 8.41 µM and 7.43 µM | [10] 3.35 µM and 11.8 µM | [15] 13.8 µM and 19.3 µM | [16] 23.5 µM | [11] 11 µM and 19.3 µM | [12] 26.6 µM and 29.6 µM | [13] 21.1 µM and 23.5 µM | [18] 16.8 µM and 18.7 µM
inactive: [6] | [14]

CC(C)NCC(O)COc1ccc(COCCOC(C)C)cc1 (configuration not stated)
not listed: [19]
inactive: all other assays above
